{"source": "PubChem BioAssay AID1224903", "about": "(Bradner/Qi Labs at DFCI, 2016)", "note": "Hit rate of the full screen: of about 66,000 compounds, about 720 (1.1%) were called active. This is one part of a sample in which actives are shown more often than they occur. Rule as the data show it: active = normalised signal below about 0.5; inactive = the rest, inconclusive results apart."}
{"biological_target": "Chromobox protein homolog 7 (Homo sapiens) (UniProt O95931)", "sequence (O95931 whole entry, looked up)": "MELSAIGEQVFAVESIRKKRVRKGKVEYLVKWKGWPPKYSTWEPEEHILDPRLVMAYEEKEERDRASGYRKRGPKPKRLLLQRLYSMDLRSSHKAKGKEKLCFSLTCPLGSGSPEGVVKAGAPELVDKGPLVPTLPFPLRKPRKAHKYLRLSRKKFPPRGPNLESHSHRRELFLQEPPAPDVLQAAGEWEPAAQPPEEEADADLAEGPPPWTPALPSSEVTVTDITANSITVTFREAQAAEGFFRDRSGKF", "assay": "blockers of CBX7 binding to H3K27me3 peptide – biochemical, AlphaScreen, primary screen (AID 1224903)", "conditions": "AlphaScreen His6-CBX7 / biotin-H3K27me3 peptide binding, stronger effect = lower value; z-score: measured here: z-score of CBX7 signal"}
{"smiles": "Cc1ccc(Nc2c(-c3ccc(Cl)cc3)nc3sccn23)c(C)c1", "normalised signal (fraction of DMSO)": "0.736 (inactive)", "z-score": -5.27}
{"smiles": "COc1cccc(C2=NOC(C(=O)NCCc3ccccc3)C2)c1", "note": "(stereo not drawn)", "normalised signal (fraction of DMSO)": "1.14 (inactive)", "z-score": 1.85}
{"smiles": "O=C(CSCc1cnn(-c2ccccc2)c1-n1cccc1)NC1CC1", "normalised signal (fraction of DMSO)": "0.986 (inactive)", "z-score": -0.615}
{"smiles": "COc1ccccc1NC(=O)c1c(NCc2ccncc2)sc2c1CCCC2", "normalised signal (fraction of DMSO)": "0.583 (inactive)", "z-score": -5.84}
{"smiles": "CCOC(=O)c1cnc2c(C)cc(C)cc2c1Nc1ccc(N2CCOCC2)cc1", "normalised signal (fraction of DMSO)": "0.35 (active)", "z-score": -16.2}
{"smiles": "O=C(NC1CCCC1)c1nn2c(C(F)(F)F)cc(-c3ccc(F)cc3)nc2c1Cl", "normalised signal (fraction of DMSO)": "1.08 (inactive)", "z-score": 0.569}
{"smiles": "COc1ccc(N2CC(C(=O)Nc3ccc(C(C)C)cc3)CC2=O)cc1", "note": "(stereo not drawn)", "normalised signal (fraction of DMSO)": "1.06 (inactive)", "z-score": 0.0758}
{"smiles": "Cn1cc(CC(=O)N2CCN(c3ccccn3)CC2)c2ccccc21", "normalised signal (fraction of DMSO)": "0.973 (inactive)", "z-score": -0.31}
{"smiles": "Cc1ccc(OCc2nc(C#N)c(N3CCCC3)o2)cc1", "normalised signal (fraction of DMSO)": "0.417 (active)", "z-score": -10.6}
{"smiles": "C=CCN(CC=C)S(=O)(=O)c1ccc(C(=O)Nc2nnc(-c3cccs3)o2)cc1", "normalised signal (fraction of DMSO)": "0.877 (inactive)", "z-score": -3.03}
{"smiles": "CCC1CCCCN1S(=O)(=O)c1ccc(C(=O)Nc2nnc(COC)o2)cc1", "note": "(stereo not drawn)", "normalised signal (fraction of DMSO)": "0.727 (inactive)", "z-score": -7.33}
{"smiles": "CCc1ccc(NC(=O)Cn2c(SCc3cccc(F)c3)nc3ccncc32)cc1", "normalised signal (fraction of DMSO)": "1.06 (inactive)", "z-score": 0.594}
{"smiles": "CCOC(=O)c1ccc(NC(=O)c2c(NCc3cccs3)sc3c2CCCC3)cc1", "normalised signal (fraction of DMSO)": "0.674 (inactive)", "z-score": -4.57}
{"smiles": "Cc1sc2ncn(CC(=O)NCC(=O)NCCCN3CCOCC3)c(=O)c2c1C", "normalised signal (fraction of DMSO)": "1.08 (inactive)", "z-score": 0.741}
{"smiles": "CN(C)S(=O)(=O)c1ccc(C(=O)Nc2nnc(C3CC3)o2)cc1", "normalised signal (fraction of DMSO)": "0.379 (active)", "z-score": -14}
{"smiles": "CCOC(=O)c1sc(NC(=O)c2ccc(OCC)cc2)nc1-c1ccccc1", "normalised signal (fraction of DMSO)": "0.993 (inactive)", "z-score": -0.166}
{"smiles": "CCCN1CCN(CCCNC(=O)CN2C(=O)COc3ccccc32)CC1", "normalised signal (fraction of DMSO)": "1.01 (inactive)", "z-score": 0.274}
{"smiles": "CC1CCN(c2c(NCc3ccc(C(=O)NCc4ccccc4)cc3)c(=O)c2=O)CC1", "normalised signal (fraction of DMSO)": "0.993 (inactive)", "z-score": -0.292}
{"smiles": "Cc1ccc(NC(=O)CCc2nnc3ccc(NCc4ccccc4Cl)nn23)cc1", "normalised signal (fraction of DMSO)": "0.916 (inactive)", "z-score": -2.3}
{"smiles": "CCCCOc1ccc(C(=O)N(Cc2ccc(OC)cc2)C2CCS(=O)(=O)C2)cc1", "note": "(stereo not drawn)", "normalised signal (fraction of DMSO)": "0.91 (inactive)", "z-score": -0.0894}
{"smiles": "Cc1ccc(C(C)C)c(OCc2nnc(NC(=O)c3ccc(Br)cc3)s2)c1", "normalised signal (fraction of DMSO)": "1.06 (inactive)", "z-score": 0.262}
{"smiles": "Cc1cc(=O)n2nc(N3CCCC(C(=O)N4CCCCC4)C3)sc2n1", "note": "(stereo not drawn)", "normalised signal (fraction of DMSO)": "1.09 (inactive)", "z-score": 0.832}
{"smiles": "CCc1ccc(-n2cnc3cc(C(=O)NC4CCCC4)ccc32)cc1", "normalised signal (fraction of DMSO)": "0.805 (inactive)", "z-score": -3.38}
{"smiles": "CCC(C)NC(=O)c1ccc2nc(N3CCOCC3)sc2c1", "note": "(stereo not drawn)", "normalised signal (fraction of DMSO)": "1.08 (inactive)", "z-score": 3.28}
{"smiles": "COc1cc(-c2nc(-c3ccccc3)c(-c3ccccc3)[nH]2)ccc1OCC(=O)O", "normalised signal (fraction of DMSO)": "0.774 (inactive)", "z-score": -0.891}
{"smiles": "O=C(Cn1nc(-c2ccccc2)c2cc(Cl)ccc21)NCc1ccccc1", "normalised signal (fraction of DMSO)": "1.08 (inactive)", "z-score": 2.18}
{"smiles": "COc1ccc(-c2noc(N(C)CC(=O)N3CCN(C)CC3)n2)cc1", "normalised signal (fraction of DMSO)": "1.02 (inactive)", "z-score": 0.593}
{"smiles": "COc1ccc(CCNC(=O)CSc2nc3ccccc3nc2Cc2ccc(F)cc2)cc1OC", "normalised signal (fraction of DMSO)": "0.48 (active)", "z-score": -8.99}
{"smiles": "Cc1ccc(Cn2c(=O)cc(C(=O)NC3CC3)c3ccccc32)cc1", "normalised signal (fraction of DMSO)": "0.912 (inactive)", "z-score": -0.873}
{"smiles": "Cc1cc(C)nc(N=C(N)N2CCC(Cc3ccccc3)CC2)n1", "normalised signal (fraction of DMSO)": "0.97 (inactive)", "z-score": -0.61}
{"smiles": "Cc1ccc(OCC(=O)Nc2cccc(-c3nc4ncccc4o3)c2)cc1", "normalised signal (fraction of DMSO)": "1.02 (inactive)", "z-score": 0.227}
{"smiles": "Cc1ccc(-c2nc(-c3ccccc3Cl)no2)cc1", "normalised signal (fraction of DMSO)": "1.16 (inactive)", "z-score": 1.59}
{"smiles": "Cc1ccc(-n2c(Cc3cccn3C)nnc2SCC(=O)Nc2ccc(C)c(Cl)c2)cc1", "normalised signal (fraction of DMSO)": "0.926 (inactive)", "z-score": -1.77}
{"smiles": "Cc1ccc2c(c1)C(c1ccc(F)cc1)N(C(=O)c1ccc(S(=O)(=O)N3CCCC3)cc1)CC(=O)N2", "note": "(stereo not drawn)", "normalised signal (fraction of DMSO)": "0.859 (inactive)", "z-score": -1.94}
{"smiles": "Cc1cc(N2CCCCC2)nc2ccc(NC(=O)c3cnccn3)cc12", "normalised signal (fraction of DMSO)": "0.882 (inactive)", "z-score": -2.15}
{"smiles": "Cc1ccc(C(=O)N2CC(=O)Nc3ccc(F)cc3C2c2ccc(F)cc2)cc1", "note": "(stereo not drawn)", "normalised signal (fraction of DMSO)": "1.01 (inactive)", "z-score": 0.159}
{"smiles": "CCOc1ccc(-n2ccnc2SCC(=O)Nc2cccc(Cl)c2)cc1", "normalised signal (fraction of DMSO)": "0.445 (active)", "z-score": -0.736}
{"smiles": "N#Cc1nc(COc2ccc(Cl)cc2)oc1N1CCCC1", "normalised signal (fraction of DMSO)": "0.728 (inactive)", "z-score": -11.9}
{"smiles": "O=C(c1ccc(Cl)nc1)N1CCNc2ccccc2C1", "normalised signal (fraction of DMSO)": "0.975 (inactive)", "z-score": -0.305}
{"smiles": "CCCCN(CC)S(=O)(=O)c1ccc(C(=O)Nc2nnc(-c3ccc(Cl)s3)o2)cc1", "normalised signal (fraction of DMSO)": "1.03 (inactive)", "z-score": 0.687}
{"smiles": "O=C1C2C3C=CC(C4CC34)C2C(=O)N1Cc1cccnc1", "note": "(stereo not drawn)", "normalised signal (fraction of DMSO)": "0.934 (inactive)", "z-score": -1.18}
{"smiles": "Cc1cc(NC(=O)CSc2nnc(-c3ccc(Cl)s3)o2)no1", "normalised signal (fraction of DMSO)": "1.1 (inactive)", "z-score": 1.02}
{"smiles": "CC1(C)C=c2c(nnc3ncnn23)=C(O)C1", "normalised signal (fraction of DMSO)": "0.00873 (active)", "z-score": -15.7}
{"smiles": "CCOc1ccc(-n2ccnc2SCC(=O)Nc2ccc(C)cc2C)cc1", "normalised signal (fraction of DMSO)": "0.963 (inactive)", "z-score": -0.292}
